Measurements reported in PubChem BioAssay (NCI).
This is part of a sample that, as a whole, favours compounds with a hit. Of some 79,000 tested, about 15% had one in any assay. A number with no mark means an inactive call. Activity calls are given as the source filed them. Cut-off read from the data, not from the text of the source: active = growth inhibition above about 70%; inactive = the rest.

How the values were obtained:
[1] = NCI Yeast Anticancer Drug Screen. Data for the rad50 strain (AID 155);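 note: 0% = growth of vehicle-only cultures of the same strain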; conditions: S. cerevisiae rad50 strain growth inhibition, active compounds read high
Method in brief: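 Cells are treated with compound, grown, and their growth is then scored against vehicle-only cultures of the same repair-deficient yeast strain.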

[2] = NCI Yeast Anticancer Drug Screen. Data for the mec2-1 strain (AID 157); conditions: S. cerevisiae mec2-1 strain, active compounds read high
Method in brief: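 Test agents were screened against the mec2-1 yeast strain, with defined DNA repair or cell cycle alteration. Growth was scored as inhibition against vehicle-only controls.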

[3] = NCI Yeast Anticancer Drug Screen. Data for the sgs1 mgt1 strain (AID 161);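 note: 0% = growth of cultures given vehicle only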; conditions: S. cerevisiae sgs1 mgt1 strain, active compounds read high
Method in brief: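 Inhibition of yeast growth, normalised to vehicle-treated controls, is reported for a strain bearing genetic alterations in DNA damage repair.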

[4] = NCI Yeast Anticancer Drug Screen. Data for the cln2 rad14 strain (AID 165);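 note: 0% = growth equal to vehicle treated cultures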; conditions: S. cerevisiae cln2 rad14 strain, active compounds read high
Method in brief: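 Growth of compound-exposed yeast (cln2 rad14 genotype) measured and expressed as inhibition relative to vehicle.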

[5] = NCI Yeast Anticancer Drug Screen. Data for the bub3 strain (AID 167); conditions: S. cerevisiae bub3 mutant strain, active compounds read high
Method in brief: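 Part of a panel of yeast mutants defective in DNA damage repair or cell cycle regulation. Each strain is grown with compound, and inhibition is calculated relative to solvent-treated cultures.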

[6] = NCI Yeast Anticancer Drug Screen. Data for the mlh1 rad18 strain (AID 175); conditions: S. cerevisiae mlh1 rad18 strain growth inhibition, active compounds read high
Method in brief: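 In this whole-cell yeast screen, a strain with altered DNA damage repair is challenged with compound, and its growth is measured against matched vehicle-treated controls.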

[7] = at 5.0 µM (retest, dose inferred, filed as 0.5)
[8] = at 50.0 µM (retest, dose inferred, filed as 5.0)

SMILES	growth inhibition [1, 7]	growth inhibition [1, 8]	growth inhibition ([1]; at 50.0 µM)	growth inhibition [2, 7]	growth inhibition [2, 8]	growth inhibition ([2]; at 50.0 µM)	growth inhibition [3, 7]	growth inhibition [3, 8]	growth inhibition ([3]; at 50.0 µM)	growth inhibition [4, 7]	growth inhibition [4, 8]	growth inhibition ([4]; at 50.0 µM)	growth inhibition [5, 7]	growth inhibition [5, 8]	growth inhibition ([5]; at 50.0 µM)	growth inhibition [6, 7]	growth inhibition [6, 8]	growth inhibition ([6]; at 50.0 µM)
COC(=O)C1(NC(=O)C(CC(=O)OCc2ccccc2)NC(=O)OCc2ccccc2)CCCCCC1 (stereo not given)	3%	30%	63%	-1%	41%	8.9%	-12%	25%	50.3%	-2%	47%	71.5% (active)	-22%	66%	56.8%	-3%	64%	59.1%
O=C1C(C(O)(C(F)(F)Cl)C(F)(F)Cl)CCCC1C(O)(C(F)(F)Cl)C(F)(F)Cl (stereo not given)	95% (active)	99% (active)	99.7% (active)	97% (active)	100% (active)	99.7% (active)	95% (active)	99% (active)	99.8% (active)	79% (active)	100% (active)	99.3% (active)	35%	99% (active)	99.7% (active)	96% (active)	99% (active)	99.6% (active)
O=S1(=O)c2ccccc2C(O)(c2ccccc2)c2cc3ccccc3n21 (stereo not given)	9%	95% (active)	95.8% (active)	9%	96% (active)	95.5% (active)	12%	97% (active)	94.2% (active)	9%	95% (active)	94.9% (active)	5%	96% (active)	94.3% (active)	8%	95% (active)	95.5% (active)
COc1ccc(-c2c(C#N)c(S)n(NS(=O)(=O)c3ccc(C)cc3)c(=O)c2C#N)cc1	40%	89% (active)	28.8%	18%	88% (active)	69.1%	34%	97% (active)	61%	48%	64%	20%	58%	95% (active)	43.8%	27%	69%	71.5% (active)
CC(/C=C/c1cccs1)=N\NC(=S)NCC(C)C	-3%	95% (active)	95.6% (active)	11%	96% (active)	96.2% (active)	9%	-24%	97% (active)	-2%	96% (active)	94% (active)	-1%	95% (active)	96.9% (active)	3%	96% (active)	97% (active)
CCOC(=O)C(=N\Nc1ccccc1C)/C(C)=N\NC(N)=S	-9%	37%	73.5% (active)	7%	55%	48.5%	15%	71% (active)	75.2% (active)	-13%	20%	81.1% (active)	5%	30%	73.6% (active)	18%	68%	80.3% (active)
CNC(=O)NC(c1cc(OC)c(OC)c(OC)c1)c1cc2c(cc1O)OCO2 (stereo not given)	-15%	-9%	17.2%	-1%	-8%	13.4%	-14%	5%	-0.1%	-28%	-15%	23.6%	-16%	-4%	-1.6%	-19%	-5%	16.8%
CN1c2ccccc2S(=O)(=O)n2c(CCc3ccccc3)nnc21	1%	10%	14.3%	5%	13%	-3%	10%	10%	-6.9%	17%	14%	9.85%	9%	15%	-10.7%	10%	17%	32.5%
CCCN(CCC)CC(O)c1ccc2ccc3ccc(Cl)cc3c2c1 (stereo not given)	20%	98% (active)	99.8% (active)	18%	98% (active)	99.8% (active)	39%	99% (active)	99.8% (active)	29%	98% (active)	99.6% (active)	38%	98% (active)	99.5% (active)	27%	99% (active)	99.8% (active)
Cc1ccc2[nH]c3c(c2c1)CCC/C3=N/N=C(N)N	26%	93% (active)	63%	14%	100% (active)	83% (active)	24%	99% (active)	90.8% (active)	22%	99% (active)	91% (active)	21%	99% (active)	89.2% (active)	29%	97% (active)	90.8% (active)
